Screening results (PubChem)
Mcl-1 Bim block: disrupts Bim peptide binding to human Mcl-1 | Q07820 | Bead-based flow cytometry, Bim peptide-Mcl-1 binding | inhibition, % at 10 µM | 0.1% of 190,000 active; in the data active means inhibition above about 40%;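 further: 0% = no compound tracer wells and 100% = peptide blocker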
Mcl1-Bid inh: disrupts binding of human Mcl-1 to Bid peptide | Q07820 | TR-FRET Mcl-1/Bid-Dy647 peptide binding, 1536-well | inhibition, % at 21.7 µM | 0.97% of 220,000 active | AID 1021;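 active means compounds that cut the binding signal by more than half at the single screening dose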;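 further: His-tagged Mcl-1 with europium anti-His antibody binding Bid BH3 peptide; 0% = Mcl-1 plus peptide wells and 100% = peptide-only wells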
Mcl1-Noxa inh: disrupts binding of human Mcl-1 to Noxa peptide | Q07820 | TR-FRET Mcl-1/Noxa peptide binding, 2 h | inhibition, % at 21.7 µM | 1.5% of 220,000 active;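 active means compounds that cut the protein-peptide binding signal by more than 50% relative to plate controls in a single-dose test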;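 further: His-tagged Mcl-1 with rhodamine Noxa BH3 peptide and terbium anti-His antibody; 0% = Mcl-1 plus Noxa peptide wells and 100% = peptide-only wells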
14-3-3 Bad PPI: disrupts binding of bovine 14-3-3 zeta to phospho-Bad peptide; P63103; TR-FRET 14-3-3zeta/Dy647-pBad peptide displacement, 1 h; inhibition, % at 21.7 µM; 0.71% of 220,000 active;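 active means inhibition above about 70%, limit read from the data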;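 further: 0% = full 14-3-3 plus peptide FRET controls and 100% = background without 14-3-3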
Target sequence (P63103 whole entry, looked up): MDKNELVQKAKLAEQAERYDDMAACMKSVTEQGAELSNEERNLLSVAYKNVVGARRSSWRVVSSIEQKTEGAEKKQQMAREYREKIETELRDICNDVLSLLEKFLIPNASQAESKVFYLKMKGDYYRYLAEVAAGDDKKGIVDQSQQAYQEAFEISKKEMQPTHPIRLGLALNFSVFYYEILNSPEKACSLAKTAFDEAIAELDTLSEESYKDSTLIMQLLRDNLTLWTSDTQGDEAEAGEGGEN
eIF4E 4G PPI: eIF4E/eIF4G interaction inhibition in translation initiation; TR-FRET eIF4E-eIF4GI(517-606) binding, 2 h; AID 782; inhibition, % at 21.7 µM; 0.37% of 220,000 active;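 active means inhibition above about 30%, limit read from the data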;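 further: 0% = full FRET control wells and 100% = background wells lacking eIF4GI fragment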
MCL1 BIM primary: MCL1-BIM-BH3 interaction inhibition (human); GST-MCL1 / FITC-Bim-BH3 fluorescence polarization; inhibition, % at 10.9 µM; AID 2057; 0.68% of 320,000 active;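 active means inhibition above the mean inhibition of all tested compounds plus 3 SD, set per campaign, cut at about 40% in these data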;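 further: 0% = DMSO wells and 100% = unlabeled Bim-BH3 peptide control; higher means more loss of mP so more displacement of Bim peptide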
Bcl-xL conf: Bcl-xL (human) inhibition, MCL1 counter-screen confirmation; shares compounds with MCL1 BIM primary; inhibition, % at 10.9 µM; 54% of 1,700 active; GST-Bcl-xL / FITC-Bim BH3 peptide FP binding;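 active means inhibition above a cutoff equal to the mean inhibition of all tested compounds plus 3 SD, cut at about 30% in these data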;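 further: 0% = DMSO wells and 100% = unlabeled Bim BH3 control peptide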
Target sequence (Q07817 whole entry, looked up): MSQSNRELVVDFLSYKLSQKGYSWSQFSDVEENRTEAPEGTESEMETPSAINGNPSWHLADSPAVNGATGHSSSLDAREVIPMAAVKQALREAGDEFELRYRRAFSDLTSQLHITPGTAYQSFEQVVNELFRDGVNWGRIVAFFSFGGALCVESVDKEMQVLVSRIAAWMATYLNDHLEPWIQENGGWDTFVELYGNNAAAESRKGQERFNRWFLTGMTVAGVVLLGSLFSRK
MCL1 inh confirm: MCL1-BIM-BH3 interaction inhibition, confirmation. GST-MCL1 / FITC-Bim-BH3 fluorescence polarization. inhibition, % at 10.9 µM. 61% of 1,700 active. shares compounds with MCL1 BIM primary;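 active means inhibition above the average of all tested compounds plus 3 SD, cut at about 40% in these data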;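 further: 0% = DMSO wells and 100% = unlabeled Bim-BH3 control peptide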
Active calls of the source: *. In the library only some 2.6% were active in any assay of this set; here they are far more common.

Screening CCOC(=O)C1CCCN(S(=O)(=O)c2cnc(Cl)c(Br)c2)C1 (configuration not stated) returned MCL1 BIM primary 4.
`COc1ccc(-c2csc(NC(=S)NC(=O)c3ccco3)n2)cc1Br` gave MCL1 BIM primary 4.
Screening O=C1CSC(=S)N1/N=C/c1ccc(O)c(O)c1O returned Mcl1-Bid inh 100*, Mcl1-Noxa inh 101*, 14-3-3 Bad PPI 96*, eIF4E 4G PPI 84*, MCL1 BIM primary 85*, Bcl-xL conf 75* and MCL1 inh confirm 93*.
`CC1(C)CC(NS(=O)(=O)c2ccc(S(N)(=O)=O)cc2)CC(C)(C)N1` gave MCL1 BIM primary 118*, Bcl-xL conf 11 and MCL1 inh confirm 4.
CCOC(=O)c1c(/N=C/c2cccc([N+](=O)[O-])c2O)sc(C)c1C was read as Mcl-1 Bim block -1, Mcl1-Bid inh -16, Mcl1-Noxa inh 27, 14-3-3 Bad PPI 3, eIF4E 4G PPI 1, MCL1 BIM primary 55*, Bcl-xL conf 16 and MCL1 inh confirm 22.
Screening CC1C(c2ccccc2)N(C)C(c2ccccc2)C(C)C1(O)C#Cc1ccccc1 (configuration not stated) returned Mcl-1 Bim block -8, Mcl1-Bid inh 3, Mcl1-Noxa inh 0, 14-3-3 Bad PPI 10, eIF4E 4G PPI 3 and MCL1 BIM primary 3.
Screening COc1ccc(CCNC(=O)Cc2cccc(C(F)(F)F)c2)cc1OC returned MCL1 BIM primary -4.
Screening Cc1ccc(-c2cc(C(=O)NCc3ccco3)c3ccccc3n2)o1 returned Mcl-1 Bim block 0, Mcl1-Bid inh 1, Mcl1-Noxa inh 66*, 14-3-3 Bad PPI 11, eIF4E 4G PPI 12, MCL1 BIM primary 51*, Bcl-xL conf 30* and MCL1 inh confirm 58*.
Screening NC(=S)N/N=C/c1ncc(C(F)(F)F)cc1Cl returned Mcl1-Bid inh -58, Mcl1-Noxa inh -20, 14-3-3 Bad PPI -6, eIF4E 4G PPI 8, MCL1 BIM primary 153*, Bcl-xL conf 95* and MCL1 inh confirm 113*.
`COCCN(C(=O)Cc1cccs1)c1nnc(-c2cccnc2)s1` gave Mcl-1 Bim block 0, Mcl1-Bid inh -8, Mcl1-Noxa inh 14, 14-3-3 Bad PPI 8, eIF4E 4G PPI -5 and MCL1 BIM primary 6.
Screening CC(=O)c1ccc(NC(=O)COC(=O)c2nc(Cl)ccc2Cl)cc1 returned Mcl-1 Bim block -2, Mcl1-Bid inh -21, Mcl1-Noxa inh 19, 14-3-3 Bad PPI 1, eIF4E 4G PPI -2 and MCL1 BIM primary 7.
Cc1[nH]c(=O)c(C(=O)/C=C/c2ccccc2F)c2c1CCCC2 was read as Mcl-1 Bim block -1, Mcl1-Bid inh -4, Mcl1-Noxa inh -11, 14-3-3 Bad PPI 9, eIF4E 4G PPI 7 and MCL1 BIM primary 4.
O=C(CCC1CCCCC1)Nc1nncs1 was read as MCL1 BIM primary -4.
Cc1sc2cc3c(c(C(=O)c4ccccc4)[n+]2c1C)-c1cccc2cccc-3c12 was read as Mcl-1 Bim block 1, Mcl1-Bid inh -25, Mcl1-Noxa inh 23, 14-3-3 Bad PPI -22, eIF4E 4G PPI 1 and MCL1 BIM primary 4.
Screening CCCCCCCCCCCCCCCC(=O)OC(CC(=O)O)C[N+](C)(C)C (configuration not stated) returned MCL1 BIM primary 85*, Bcl-xL conf 9 and MCL1 inh confirm 8.
`CC(=O)Nc1ccc(Nc2ccc3c4c(cc(=O)n3C)-c3ccccc3C(=O)c24)cc1` gave Mcl-1 Bim block 8, Mcl1-Bid inh 1, Mcl1-Noxa inh 56*, 14-3-3 Bad PPI 0, eIF4E 4G PPI 9, MCL1 BIM primary 57*, Bcl-xL conf 61* and MCL1 inh confirm 70*.
Screening COc1cc(NC(C)CCCN)c2ncccc2c1 (configuration not stated) returned MCL1 BIM primary 53*, Bcl-xL conf 32* and MCL1 inh confirm 50*.
Screening O=C1c2cccc3c(N4CCCCC4)ccc(c23)C(=O)N1c1cccc(O)c1 returned Mcl-1 Bim block 3, Mcl1-Bid inh -29, Mcl1-Noxa inh -21, 14-3-3 Bad PPI -6, eIF4E 4G PPI 0 and MCL1 BIM primary 0.
